Data reported in PubChem BioAssay (NCATS).
Inconclusive results are not listed. Active and inactive are the calls of the source. The call rests on the fitted dose curve; in most records, active means well fitted curve in the direction sought with a large enough effect; inconclusive means small, poorly fitted or top-dose-only effect, or another doubt; inactive means no such curve, though single readings can be large; an effect the other way counts as inactive or inconclusive.

Legend:
[1] = system: OV90; assay: Primary qHTS to identify gynecologic anti-cancer compounds using libraries of approved drugs and bioactive compounds (AID 1345084); details: Gynecologic cancer cell panel viability, ATPlite luminescence, 48 h; series mostly up to 57.5 µM; further: nearly all actives have a fitted effect of over 55% in size
How it was run: (§1)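 Luminescence from the ATPlite ATP-monitoring reagent indicates viable cell number; lower signal means cytotoxicity. Cells received compound 16 h after seeding and were exposed for 48 h across five concentrations.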

[2] = system: PA-1; assay: as above; details: Gynecologic cancer cell panel viability, ATPlite luminescence, 48 h; series mostly up to 57.5 µM
How it was run: as §1

[3] = system: SKOV3; assay: as above; details: Gynecologic cancer cell panel viability, ATPlite luminescence, 48 h; series mostly up to 57.5 µM
How it was run: as §1

[4] = system: Tov-21-G; assay: as above; details: Gynecologic cancer cell panel viability, ATPlite luminescence, 48 h; series mostly up to 57.5 µM
How it was run: as §1

[5] = system: Tov112D; assay: as above; details: Gynecologic cancer cell panel viability, ATPlite luminescence, 48 h; series mostly up to 57.5 µM
How it was run: as §1

[6] = Drug repurposing screens with cells derived from glioblastoma tumor samples (AID 1345199); details: GBM patient neurospheres viability, ATP luminescence, 48 h; further: nearly all actives have a fitted effect of over 40% in size; further: potency means the concentration at half of the fitted maximal effect
How it was run: (§2)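 Primary testing used CD133+ neurospheres from four GBM patients, seven concentrations, 48 h exposure and ATP-based viability; confirmation added three slower-growing patient lines.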

[7] = system: astro; assay: as above; details: viability, ATP luminescence, 48 h; series mostly up to 45.9 µM
How it was run: as §2

[8] = at 45.9 µM (top of the series), tumour line B
[9] = at 45.9 µM (top of the series), tumour line D
[10] = at 46 µM (top of the series), tumour line A
[11] = at 46.1 µM (top of the series), tumour line C
On the % scale 0 is the no-effect control and ±100 the full control effect.

NS(=O)(=O)c1ccc(N2CCCCS2(=O)=O)cc1
inactive: Potency [1] | Potency [2] | Potency [3] | Potency [4] | Potency [5]

O=C(CCCCCCCCC#CI)Oc1ccccc1
inactive: Potency [1] | Potency [2] | Potency [3] | Potency [4] | Potency [5] | activity, negative = cell killing [6, 8] -16.2% | activity, negative = cell killing [6, 9] -0.884% | activity, negative = cell killing [6, 10] -21.9% | activity, negative = cell killing [6, 11] -10.1% | Potency [7]

CC(C)(C)c1nnc(NS(=O)(=O)c2ccccc2)s1
inactive: Potency [1] | Potency [2] | Potency [3] | Potency [4] | Potency [5] | activity, negative = cell killing [6, 8] -2.48% | activity, negative = cell killing [6, 9] -22.3% | activity, negative = cell killing [6, 10] -25.7% | activity, negative = cell killing [6, 11] -15.6% | Potency [7]

N[C@@H](Cc1cc(I)c(O)c(I)c1)C(=O)O
inactive: Potency [1] | Potency [2] | Potency [3] | Potency [4] | Potency [5] | activity, negative = cell killing [6, 8] 3.22% | activity, negative = cell killing [6, 9] 2.54% | activity, negative = cell killing [6, 10] 14.8% | activity, negative = cell killing [6, 11] 3.63% | Potency [7]

CN(C)C(=O)CNC(=O)Cc1ccccc1
inactive: Potency [1] | Potency [2] | Potency [3] | Potency [4] | Potency [5] | activity, negative = cell killing [6, 8] -9.58% | activity, negative = cell killing [6, 9] -2.49% | activity, negative = cell killing [6, 10] -22.3% | activity, negative = cell killing [6, 11] 4.09% | Potency [7]

CC(C)=CCC/C(C)=C/CC/C(C)=C/CCC(=O)OC/C=C(\C)CCC=C(C)C
inactive: Potency [1] | Potency [2] | Potency [3] | Potency [4] | Potency [5] | activity, negative = cell killing [6, 8] -1.59% | activity, negative = cell killing [6, 9] -0.887% | activity, negative = cell killing [6, 11] -6.49% | Potency [7]
active: Potency ([6]; tumour line A) 35.5 µM

CCOC(=O)C(=O)CCCCCCl
inactive: Potency [1] | Potency [2] | Potency [3] | Potency [4] | Potency [5]

O=c1[nH]c2ccccc2c(=O)n1CCCl
inactive: Potency [1] | Potency [2] | Potency [3] | Potency [4] | Potency [5]

Cc1cccc(C)c1NC(=O)c1ccc(N)cc1
inactive: Potency [1] | Potency [2] | Potency [3] | Potency [4] | Potency [5]

O=C(OCC(COC(=O)c1cccnc1)(COC(=O)c1cccnc1)COC(=O)c1cccnc1)c1cccnc1
inactive: Potency [1] | Potency [2] | Potency [3] | Potency [4] | Potency [5] | activity, negative = cell killing [6, 8] -3.98% | activity, negative = cell killing [6, 9] 3.04% | activity, negative = cell killing [6, 11] -10.2% | Potency [7]
active: Potency ([6]; tumour line A) 14.1 µM

OCCCc1ccccc1
inactive: Potency [1] | Potency [2] | Potency [3] | Potency [4] | Potency [5] | activity, negative = cell killing [6, 8] -21.4% | activity, negative = cell killing [6, 9] -9.24% | activity, negative = cell killing [6, 10] -22.3% | activity, negative = cell killing [6, 11] 2.38% | Potency [7]

CC(=O)OCC(=O)[C@@]1(O)[C@H](OC(C)=O)C[C@H]2[C@@H]3CCC4=CC(=O)C=C[C@]4(C)[C@@]3(F)[C@@H](O)C[C@@]21C
inactive: Potency [1] | Potency [2] | Potency [3] | Potency [4] | Potency [5] | activity, negative = cell killing [6, 8] -11.4% | activity, negative = cell killing [6, 9] -13% | activity, negative = cell killing [6, 10] -9.78% | activity, negative = cell killing [6, 11] -2.85% | Potency [7]

CC(=O)O[C@H]1CC[C@@]2(C)C(=CC[C@@H]3[C@@H]2CC[C@]2(C)C(C(C)=O)=CC[C@@H]32)C1
inactive: Potency [1] | Potency [2] | Potency [3] | Potency [4] | Potency [5]

CC(CC(C#N)(c1ccccc1)C(C)C)N(C)C (centres undefined)
inactive: Potency [1] | Potency [2] | Potency [3] | Potency [4] | Potency [5]

O=C(CS(=O)Cc1ccco1)NC/C=C\COc1cc(CN2CCCCC2)ccn1 (centres undefined)
inactive: Potency [1] | Potency [2] | Potency [3] | Potency [4] | Potency [5]

CN=C(N)NC(=O)Nc1c(C)cccc1C
inactive: Potency [1] | Potency [2] | Potency [3] | Potency [4] | Potency [5] | activity, negative = cell killing [6, 8] -6.83% | activity, negative = cell killing [6, 9] -0.753% | activity, negative = cell killing [6, 11] 0.539% | Potency [7]
active: Potency ([6]; tumour line A) 17.8 µM

NS(=O)(=O)c1cc2c(cc1Cl)CN(C1CCCCC1)C2=O
inactive: Potency [1] | Potency [2] | Potency [3] | Potency [4] | Potency [5]

CCCCCN(CCCOC)C(=O)C(CCC(=O)O)NC(=O)c1ccc(Cl)c(Cl)c1 (centres undefined)
inactive: Potency [1] | Potency [2] | Potency [3] | Potency [4] | Potency [5]

O=C(O)c1[nH]n(-c2ccc(S(=O)(=O)O)cc2)c(=O)c1N=Nc1ccc(S(=O)(=O)O)cc1
inactive: Potency [1] | Potency [2] | Potency [3] | Potency [4] | Potency [5] | activity, negative = cell killing [6, 8] 1.15% | activity, negative = cell killing [6, 9] -22.4% | activity, negative = cell killing [6, 11] -16.3% | Potency [7]
active: Potency ([6]; tumour line A) 28.2 µM

CCOC(=O)NNc1ccc(N(CC)CC(C)O)nn1 (centres undefined)
inactive: Potency [1] | Potency [2] | Potency [3] | Potency [4] | Potency [5] | activity, negative = cell killing [6, 8] -1.62% | activity, negative = cell killing [6, 9] -9.84% | activity, negative = cell killing [6, 10] -25.2% | activity, negative = cell killing [6, 11] 10.8% | Potency [7]

CCc1cc(S(=O)(=O)O)c2cc(C(C)C)cccc1-2
inactive: Potency [1] | Potency [2] | Potency [3] | Potency [4] | Potency [5] | activity, negative = cell killing [6, 8] -10.8% | activity, negative = cell killing [6, 9] -10.6% | activity, negative = cell killing [6, 11] -1.11% | Potency [7]

O=C1CC[C@H](C(=O)N2CCCCC2)N1
inactive: Potency [1] | Potency [2] | Potency [3] | Potency [4] | Potency [5] | activity, negative = cell killing [6, 8] 5.57% | activity, negative = cell killing [6, 9] 0.144% | activity, negative = cell killing [6, 10] -19.7% | activity, negative = cell killing [6, 11] 1.57% | Potency [7]
